TDP1 cell CPT: qHTS for Inhibitors of human tyrosyl-DNA phosphodiesterase 1 (TDP1): qHTS in cells in presence of CPT | Potency, µM (top dose mostly 46.2 µM), usual class: inhibitors | AID 686979, 2013 | 420,000 compounds, 12% hits | chicken DT40 Tdp1-/-;hTDP1 cells + 20 nM CPT, ATP luminescence, 48 h; further: nearly all actives have a fitted effect of over 55% in size
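Cell growth measured by CellTiter-Glo luminescence after a minimum 48 h, 37 C compound exposure with 20 nM CPT in Tdp1-knockout DT40 cells stably expressing hTDP1, seeded 400/well; qHTS titration format.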
DT40 TDP1 no CPT: qHTS for Inhibitors of human tyrosyl-DNA phosphodiesterase 1 (TDP1): qHTS in cells in absence of CPT; 420,000 compounds, 15% hits; DT40 Tdp1-/- hTDP1 cells, no CPT, ATP luminescence, 48 h; AID 686978, 2013; Potency, µM (top dose mostly 46.2 µM), hits mostly inhibitors; further: nearly all actives have a fitted effect of over 55% in size
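DT40 Tdp1-/-;hTDP1 cells, no CPT (DMSO vehicle only), 400 cells/well; compounds pin-transferred; ≥48 hr, 37 °C; CellTiter-Glo 30 min RT dark, luminescence read.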
TGFb inhibitor: qHTS for Inhibitors of TGF-b. HepG2 CAGA-GFP TGF-b/SMAD3 reporter, GFP fluorescence, 18 h; TGF-beta stimulated, 500 pg/mL final. Potency, µM (series often up to 46.1 µM), most hits filed as inhibitors. 410,000 compounds, 1.2% hits. AID 588855, 2011; further: nearly all actives have a fitted effect of over 65% in size
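Read-out: total well GFP (ex488/em500-530) summed from mean per-cell fluorescence. Cells: HEPG2 CAGA-GFP, 1% FBS DMEM, 18 h at 37 degrees C with 500 pg/mL final TGF-beta. Unstimulated wells served as the full-inhibition control; stimulated DMSO wells = 0%.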
HepG2 viability: qHTS for Inhibitors of TGF-b: Cytotox Counterscreen | HepG2 CAGA-GFP viability, ATP luminescence, 18 h | Potency, µM (series often up to 46.1 µM), usual class: cytotoxic | 410,000 compounds, 0.76% hits
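CellTiter-Glo luminescence gave cytotoxicity after 18 hours at 37 degrees C. The cells were HepG2 CAGA-GFP in 1% FBS DMEM, stimulated with 500 pg/mL TGF-beta after compound addition. %Activity was normalised to no-cell wells (complete cell-killing) and DMSO (no toxicity), and curves were fitted and classified.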
S-ASM inh: Inhibitors of Secretory Acid Sphingomyelinase (S-ASM): qHTS | placental ASM, HMU-PC fluorogenic substrate, 60 min | Sphingomyelin phosphodiesterase (Homo sapiens), P17405 | AID 504937, 2011 | 340,000 compounds, 0.006% hits | Potency, µM (titrated, usually from 57.5 µM), actives largely listed as inhibitors
Target sequence (P17405 47-631 limits assumed): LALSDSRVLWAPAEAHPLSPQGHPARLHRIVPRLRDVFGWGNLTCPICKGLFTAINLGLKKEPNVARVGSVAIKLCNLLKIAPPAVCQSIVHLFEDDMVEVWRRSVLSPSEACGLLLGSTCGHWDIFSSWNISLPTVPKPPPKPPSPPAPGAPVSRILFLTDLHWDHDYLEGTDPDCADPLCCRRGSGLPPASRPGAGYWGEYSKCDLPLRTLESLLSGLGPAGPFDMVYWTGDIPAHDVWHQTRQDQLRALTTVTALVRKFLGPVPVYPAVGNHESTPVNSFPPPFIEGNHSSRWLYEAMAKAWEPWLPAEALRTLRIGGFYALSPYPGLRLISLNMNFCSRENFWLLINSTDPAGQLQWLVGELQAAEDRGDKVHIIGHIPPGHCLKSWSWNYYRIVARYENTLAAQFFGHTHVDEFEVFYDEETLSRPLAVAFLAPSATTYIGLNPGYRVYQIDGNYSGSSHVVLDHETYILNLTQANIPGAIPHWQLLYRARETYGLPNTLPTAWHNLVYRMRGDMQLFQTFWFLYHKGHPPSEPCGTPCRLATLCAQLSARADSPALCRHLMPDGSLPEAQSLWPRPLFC
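qHTS format. ASM enzyme prepared from human placenta hydrolyses the fluorogenic substrate HMU-PC0 (9 uM final) over 60 min at 37 °C after a 10 min compound preincubation.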
IL1B secr inh: qHTS for Inhibitors of Inflammasome Signaling: IL-1-beta AlphaLISA Primary Screen; THP-1 LPS/ATP IL-1B secretion, AlphaLISA, 16 h; active compounds read low; 360,000 compounds, 4.7% hits; activity change, % at 57.5 µM; AID 743279, 2014; in the data active means activity change below about -50%; inconclusive means mostly about -30% to -49%
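Secreted IL-1B measured by AlphaLISA bead assay after 16 h compound exposure of THP-1 cells; compounds (final up to 57.5 uM) added 1 h before LPS (250 ng/mL) and ATP (1.25 mM) stimulation; lower signal means less secretion.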
Each line names hits and unclear results; the compound was inactive in the other large screens. This is a sample that favours compounds with a hit; in the whole collection about 19% have one here. Unless noted, the call rests on the fitted dose curve; in most records, active means well fitted curve in the direction sought with a large enough effect; inconclusive means small, poorly fitted or top-dose-only effect, or another doubt; inactive means no such curve, though single readings can be large; an effect the other way counts as inactive or inconclusive.

CCOc1ccccc1N(CC(=O)NC1CCCCC1)C(=O)CCC(=O)Nc1nccs1	DT40 TDP1 no CPT inconclusive
Cc1cc(/C=C(\C#N)C(=O)Nc2ccccc2F)c(C)[nH]1	none
Cc1cc(C)cc(OCC(=O)NNC(=S)NC(=O)C2CC2)c1	TDP1 cell CPT 18µM, DT40 TDP1 no CPT 13µM
Cc1cccc(N(C(=O)c2snc(C(N)=O)c2N)C(C(=O)NCC2CCCO2)c2cccs2)c1 (centres undefined)	DT40 TDP1 no CPT 0.411µM
O=C(NCCc1ccccc1)c1cc(-c2ccc(Cl)c(Cl)c2)on1	none (no result: S-ASM inh, IL1B secr inh)
Cc1ccc(C)c(NC(=O)C(NS(=O)(=O)c2ccc3c(c2)CCC(=O)N3)c2ccccc2)c1 (centres undefined)	TDP1 cell CPT inconclusive (no result: S-ASM inh, IL1B secr inh)
O=C(Nc1cccc(-c2cccc(Cl)c2)c1)C1CCN(CC2CCOC2)CC1 (centres undefined)	TDP1 cell CPT inconclusive, DT40 TDP1 no CPT inconclusive, TGFb inhibitor inconclusive
Cc1nc2ccccc2c2oc(C(=O)N3CCC(N4CCCCC4)CC3)cc12	TDP1 cell CPT inconclusive, DT40 TDP1 no CPT inconclusive, IL1B secr inh inconclusive
N#CCCn1c(=O)c(-c2ccc(F)cc2)nc2cnc(OCc3ccccc3)nc21	none (no result: TGFb inhibitor, HepG2 viability, S-ASM inh, IL1B secr inh)
O=C(Nc1ccccc1Br)C1CCCN(S(=O)(=O)c2cccc3nsnc23)C1 (centres undefined)	TDP1 cell CPT inconclusive, DT40 TDP1 no CPT inconclusive, TGFb inhibitor inconclusive (no result: S-ASM inh, IL1B secr inh)
NC(=O)CC(NC(=O)c1cccc(Br)c1)c1ccc(NC2CCCCCCC2)c([N+](=O)[O-])c1 (centres undefined)	TDP1 cell CPT inconclusive, DT40 TDP1 no CPT 16µM, TGFb inhibitor inconclusive
Cc1nn(Cc2ccccc2)c(Cl)c1/C=N/NC(=O)c1cccnc1	DT40 TDP1 no CPT inconclusive
O=C1CSC(=S)N1N=Cc1ccccc1O	TDP1 cell CPT inconclusive, DT40 TDP1 no CPT 9.2µM
Cc1cccc(OCCNC(=O)c2ccc(Cl)c(S(=O)(=O)NCc3cccnc3)c2)c1	TDP1 cell CPT 3.66µM, DT40 TDP1 no CPT 2.59µM, TGFb inhibitor inconclusive
CCCCOc1ccc(OCCNC(=O)c2ccco2)cc1	TDP1 cell CPT inconclusive, DT40 TDP1 no CPT 16.4µM
Cc1cccc(Nc2nc(-c3ccncc3)cs2)c1	TDP1 cell CPT inconclusive, DT40 TDP1 no CPT inconclusive
O=C(O)CN1C(=O)/C(=C\c2cccc(OCc3ccc(Cl)cc3Cl)c2)SC1=S	TDP1 cell CPT inconclusive, S-ASM inh inconclusive
Cn1c(=N)n(CC(=O)c2ccc(F)cc2)c2ccccc21	TDP1 cell CPT 16µM, DT40 TDP1 no CPT 13µM, TGFb inhibitor inconclusive
Cc1cc(CCCCCCCCc2cc(C)cc(=O)o2)oc(=O)c1	TDP1 cell CPT inconclusive, DT40 TDP1 no CPT 16.4µM
Cc1ccccc1C1N=C2Oc3ccccc3C=C2C(=O)N1 (centres undefined)	TDP1 cell CPT 6.5µM, DT40 TDP1 no CPT 5.8µM (no result: S-ASM inh)
COc1ccccc1OCc1ccc(C(=O)N2CCN(C(=O)c3ccco3)CC2)cc1	none
CC1CC(C)CN(S(=O)(=O)c2ccc(NC(=O)CN3CCCCCC3)cc2)C1 (centres undefined)	TDP1 cell CPT 16.4µM, DT40 TDP1 no CPT 20.6µM, TGFb inhibitor inconclusive, IL1B secr inh -53.4
CCN(c1ccccc1)S(=O)(=O)c1cccc(C(=O)N(C)CCOc2ccccc2)c1	TDP1 cell CPT 14.6µM, DT40 TDP1 no CPT 20.6µM
CC1(C)CC[C@]2(C(=O)O)CC[C@]3(C)C(=CC[C@@H]4[C@@]5(C)CC[C@H](O)C(C)(C)[C@@H]5CC[C@]43C)[C@@H]2C1	TDP1 cell CPT inconclusive, DT40 TDP1 no CPT 23µM
C=C(C)COc1ccc(-c2ncncc2-c2ccc(Cl)cc2)c(O)c1	TGFb inhibitor inconclusive
CC(C)(C)C1=CC(=O)C(=O)C(C(C)(C)C)=C1	TDP1 cell CPT 0.65µM, DT40 TDP1 no CPT 1.3µM, TGFb inhibitor 16µM, IL1B secr inh -65
CC(=O)N1CCc2cc(Br)cc(S(=O)(=O)NCCc3ccc(Cl)cc3)c21	none (no result: S-ASM inh, IL1B secr inh)
Cc1nc(N)nc(N(C)c2ccccc2)c1Br	TDP1 cell CPT inconclusive, DT40 TDP1 no CPT inconclusive
Cc1cc(C)c(C(=O)Cn2nc(C(=O)O)c3ccccc3c2=O)cc1C	none
